{"source": "PubChem BioAssay (Tox21)", "note": "Unmarked numbers belong to inactive results. Inconclusive results are not listed. Activity calls are given as the source filed them. The call rests on the fitted dose curve; in most records, active means well fitted curve in the direction sought with a large enough effect in the repeat runs; inconclusive means weak or mixed curves; inactive means no such curve, though single readings can be large; an effect the other way counts as inactive or inconclusive. On the % scale 0 is the no-effect control and ±100 the full control effect."}
{"assay": "qHTS assay for small molecule disruptors of the mitochondrial membrane potential (AID 720635)", "details": "HepG2 mitochondrial membrane potential, Mito-MPS dye ratio; series mostly up to 83.2 µM; ratio activity, negative = MMP loss: at the top concentration", "method_in_brief": "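Mitochondrial membrane potential tracked with Mito-MPS dye, red aggregates (ex 540/em 590 nm) against green monomers (ex 490/em 535 nm). Compound treatment 1 hr at 37C, dye 30 min in HepG2.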"}
{"molecule": "CCSC(=O)N(CC(C)C)CC(C)C", "ratio activity, negative = MMP loss": "-8.65%"}
{"molecule": "COCCc1ccc(OCC(O)CNC(C)C)cc1", "note": "(stereo not given)", "Potency": "inactive"}
{"molecule": "O=C1NC(=O)[C@@]2(CCOc3ccc(F)cc32)N1", "ratio activity, negative = MMP loss": "-18.2%"}
{"molecule": "N[C@H]1CN(c2c(F)cc3c(=O)c(C(=O)O)cn(C4C[C@H]4F)c3c2Cl)CC12CC2", "note": "(stereo not given in full)", "ratio activity, negative = MMP loss": "16%"}
{"molecule": "CC(C[N+](C)(C)C)OC(N)=O", "note": "(stereo not given)", "ratio activity, negative = MMP loss": "-13.9%"}
{"molecule": "O=C(O)CCCc1ccccc1", "ratio activity, negative = MMP loss": "12.6%"}
{"molecule": "c1ccc(CC2=NCCN2)cc1", "ratio activity, negative = MMP loss": "-11.6% [at 39.1 µM]"}
{"molecule": "O=C(O)c1ccccc1OP(=O)(O)O", "ratio activity, negative = MMP loss": "-10.3%"}
{"molecule": "C=CCS(=O)(=O)O", "ratio activity, negative = MMP loss": "13.9%"}
{"molecule": "O=C(O)CCCl", "ratio activity, negative = MMP loss": "22.9% [at 95.3 µM]"}
{"molecule": "COC(=O)[C@@H](N)Cc1ccc(O)c(O)c1", "ratio activity, negative = MMP loss": "-15.7%"}
{"molecule": "CCOC(=O)c1cccc(N)c1", "ratio activity, negative = MMP loss": "-27.2%"}
{"molecule": "CN(C(=O)c1c(O)c2ccccc2n(C)c1=O)c1ccccc1", "ratio activity, negative = MMP loss": "-18.5%"}
{"molecule": "CO[Si](CCCOCC1CO1)(OC)OC", "note": "(stereo not given)", "Potency": "inactive"}
{"molecule": "CCCN(CCC)CCc1cccc2c1CC(=O)N2", "ratio activity, negative = MMP loss": "-28.6%"}
{"molecule": "NC(=O)Nc1ccccc1", "ratio activity, negative = MMP loss": "22.9%"}
{"molecule": "CCCc1cc(C(N)=S)ccn1", "ratio activity, negative = MMP loss": "-7.58%"}
{"molecule": "Nc1cc(=O)[nH]c(N)n1", "ratio activity, negative = MMP loss": "-5.67%"}
{"molecule": "CC(C)CNCC(C)C", "ratio activity, negative = MMP loss": "18.8%"}
{"molecule": "O=C1CCCCCCCCCCCN1", "ratio activity, negative = MMP loss": "-20.8%"}
{"molecule": "COC(=O)c1c(Cl)c(Cl)c(C(=O)OC)c(Cl)c1Cl", "ratio activity, negative = MMP loss": "-12.6%"}
{"molecule": "N=C(N)c1ccc(OCCCOc2ccc(C(=N)N)cc2)cc1", "ratio activity, negative = MMP loss": "7.1%"}
{"molecule": "CCCCCCCCCCCCCC=O", "ratio activity, negative = MMP loss": "25.8% [at 8.08 µM]"}
{"molecule": "N[C@H](C(=O)O)c1ccc(O)cc1", "ratio activity, negative = MMP loss": "-16.3%"}
{"assay": "qHTS assay to test for compound auto fluorescence at 590 nm (red) in HepG2 cells (AID 720674)", "details": "HepG2 autofluorescence, red 540/590 nm, 1 h; series mostly up to 46 µM; fluorescence, relative to Rose Bengal: at the top concentration", "method_in_brief": "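1 hr compound incubation on HepG2 cells, 37 C, 5% CO2; plate read ex 540 nm / em 590 nm; intensities reported as Rose Bengal sodium equivalents.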"}
{"molecule": "COc1nc(N)nc2c1ncn2[C@@H]1O[C@H](CO)[C@@H](O)[C@@H]1O", "fluorescence, relative to Rose Bengal": "-0.0826%"}
{"molecule": "CC(C)(C)NCCNC(C)(C)C", "fluorescence, relative to Rose Bengal": "0.134% [at 91.3 µM]"}
{"molecule": "CCSC(=O)N(CC(C)C)CC(C)C", "fluorescence, relative to Rose Bengal": "0.0682% [at 91.3 µM]"}
{"molecule": "CC1(C)CO[C@@H](CC(=O)O)CN1", "fluorescence, relative to Rose Bengal": "0.131%"}
{"molecule": "O=C1NC(=O)[C@@]2(CCOc3ccc(F)cc32)N1", "fluorescence, relative to Rose Bengal": "0.797%"}
{"molecule": "N[C@H]1CN(c2c(F)cc3c(=O)c(C(=O)O)cn(C4C[C@H]4F)c3c2Cl)CC12CC2", "note": "(stereo not given in full)", "fluorescence, relative to Rose Bengal": "-0.0013%"}
{"molecule": "CCCCCCCCCCCCN(CCCCCCCCCCCC)CCCCCCCCCCCC", "fluorescence, relative to Rose Bengal": "0.0328% [at 91.3 µM]"}
{"molecule": "CC(C[N+](C)(C)C)OC(N)=O", "note": "(stereo not given)", "fluorescence, relative to Rose Bengal": "-0.245%"}
{"molecule": "N#Cc1ccc(C2CCCc3cncn32)cc1", "note": "(stereo not given)", "fluorescence, relative to Rose Bengal": "0.0907%"}
{"molecule": "CCOC(C)(C)C", "fluorescence, relative to Rose Bengal": "0.019% [at 95.7 µM]"}
{"molecule": "c1ccc(CC2=NCCN2)cc1", "fluorescence, relative to Rose Bengal": "1.02% [at 18.6 µM]"}
{"molecule": "O=C(O)c1ccccc1OP(=O)(O)O", "fluorescence, relative to Rose Bengal": "-0.639%"}
{"molecule": "O=C(O)CCCl", "fluorescence, relative to Rose Bengal": "-0.165% [at 95.7 µM]"}
{"molecule": "COC(=O)[C@@H](N)Cc1ccc(O)c(O)c1", "fluorescence, relative to Rose Bengal": "-0.0326%"}
{"molecule": "NS(=O)(=O)c1cc(C(=O)O)cc(N2CCCC2)c1Oc1ccccc1", "fluorescence, relative to Rose Bengal": "-0.162% [at 18.6 µM]"}
{"molecule": "CCOC(=O)c1cccc(N)c1", "fluorescence, relative to Rose Bengal": "-0.384%"}
{"molecule": "CN(C(=O)c1c(O)c2ccccc2n(C)c1=O)c1ccccc1", "fluorescence, relative to Rose Bengal": "0.159%"}
{"molecule": "CC(=O)c1ccccc1O", "fluorescence, relative to Rose Bengal": "-0.0445% [at 91.3 µM]"}
{"molecule": "CO[Si](CCCOCC1CO1)(OC)OC", "note": "(stereo not given)", "outcome": "inactive"}
{"molecule": "NC(=O)COCCN1CCN(C(c2ccccc2)c2ccc(Cl)cc2)CC1", "note": "(stereo not given)", "fluorescence, relative to Rose Bengal": "-0.0451%"}
{"molecule": "COc1c(N2C[C@@H]3CCCN[C@@H]3C2)c(F)cc2c(=O)c(C(=O)O)cn(C3CC3)c12", "outcome": "inactive"}
{"molecule": "CCC(=O)OC(C)c1ccccc1", "note": "(stereo not given)", "fluorescence, relative to Rose Bengal": "-0.334% [at 91.3 µM]"}
{"molecule": "CC/C=C\\CC/C=C/C(OCC)OCC", "fluorescence, relative to Rose Bengal": "0.0985% [at 91.3 µM]"}
{"molecule": "CCN1CCC[C@H]1CNC(=O)c1c(O)c(Cl)cc(Cl)c1OC", "fluorescence, relative to Rose Bengal": "-0.249%"}
{"molecule": "OC(CCN1CCCCC1)(c1ccccc1)C1CC2C=CC1C2", "note": "(stereo not given)", "outcome": "inactive"}
{"molecule": "CCCN1CCCC[C@H]1C(=O)Nc1c(C)cccc1C", "fluorescence, relative to Rose Bengal": "-0.482%"}
{"molecule": "CC(C)CNCC(C)C", "fluorescence, relative to Rose Bengal": "-0.0445% [at 91.3 µM]"}
{"molecule": "COc1ccc2c(c1)c(CC(=O)OCC(=O)O)c(C)n2C(=O)c1ccc(Cl)cc1", "fluorescence, relative to Rose Bengal": "0.497%"}
{"molecule": "COC(=O)c1c(Cl)c(Cl)c(C(=O)OC)c(Cl)c1Cl", "outcome": "inactive"}
{"molecule": "N=C(N)c1ccc(OCCCOc2ccc(C(=N)N)cc2)cc1", "fluorescence, relative to Rose Bengal": "-0.666%"}
{"assay": "qHTS assay to test for compound auto fluorescence at 535 nm (green) in HepG2 cells (AID 720675)", "details": "green autofluorescence 485/535 nm, 1 h; series mostly up to 46 µM; fluorescence, % of fluorescein control: at the top concentration"}
{"molecule": "COc1nc(N)nc2c1ncn2[C@@H]1O[C@H](CO)[C@@H](O)[C@@H]1O", "fluorescence, % of fluorescein control": "0.09%"}
{"molecule": "CC(C)(C)NCCNC(C)(C)C", "fluorescence, % of fluorescein control": "-0.233% [at 91.3 µM]"}
{"molecule": "CC1(C)CO[C@@H](CC(=O)O)CN1", "fluorescence, % of fluorescein control": "-0.0815%"}
{"molecule": "COCCc1ccc(OCC(O)CNC(C)C)cc1", "note": "(stereo not given)", "outcome": "inactive"}
{"molecule": "N[C@H]1CN(c2c(F)cc3c(=O)c(C(=O)O)cn(C4C[C@H]4F)c3c2Cl)CC12CC2", "note": "(stereo not given in full)", "fluorescence, % of fluorescein control": "0.0142%"}
{"molecule": "CCCCCCCCCCCCN(CCCCCCCCCCCC)CCCCCCCCCCCC", "fluorescence, % of fluorescein control": "-0.0159% [at 91.3 µM]"}
{"molecule": "CC(C[N+](C)(C)C)OC(N)=O", "note": "(stereo not given)", "fluorescence, % of fluorescein control": "-0.0132%"}
{"molecule": "O=C(O)CCCc1ccccc1", "fluorescence, % of fluorescein control": "-0.0204%"}
{"molecule": "N#Cc1ccc(C2CCCc3cncn32)cc1", "note": "(stereo not given)", "fluorescence, % of fluorescein control": "-0.0761%"}
{"molecule": "CCOC(C)(C)C", "fluorescence, % of fluorescein control": "-0.111% [at 95.7 µM]"}
{"molecule": "O=C(O)c1ccccc1OP(=O)(O)O", "fluorescence, % of fluorescein control": "0.0463%"}
{"molecule": "C=CCS(=O)(=O)O", "fluorescence, % of fluorescein control": "0.0144% [at 91.3 µM]"}
{"molecule": "COC(=O)[C@@H](N)Cc1ccc(O)c(O)c1", "fluorescence, % of fluorescein control": "0.0216%"}
{"molecule": "NS(=O)(=O)c1cc(C(=O)O)cc(N2CCCC2)c1Oc1ccccc1", "fluorescence, % of fluorescein control": "-0.002% [at 18.6 µM]"}
{"molecule": "CCOC(=O)c1cccc(N)c1", "fluorescence, % of fluorescein control": "0.432%"}
{"molecule": "CN(C(=O)c1c(O)c2ccccc2n(C)c1=O)c1ccccc1", "fluorescence, % of fluorescein control": "-0.0138%"}
{"molecule": "CC(=O)c1ccccc1O", "fluorescence, % of fluorescein control": "0.0538% [at 91.3 µM]"}
{"molecule": "CCCN(CCC)CCc1cccc2c1CC(=O)N2", "fluorescence, % of fluorescein control": "0.141%"}
{"molecule": "NC(=O)COCCN1CCN(C(c2ccccc2)c2ccc(Cl)cc2)CC1", "note": "(stereo not given)", "fluorescence, % of fluorescein control": "0.0141%"}
{"molecule": "NC(=O)Nc1ccccc1", "fluorescence, % of fluorescein control": "-0.0014% [at 91.3 µM]"}
{"molecule": "COc1c(N2C[C@@H]3CCCN[C@@H]3C2)c(F)cc2c(=O)c(C(=O)O)cn(C3CC3)c12", "outcome": "inactive"}
{"molecule": "CCC(=O)OC(C)c1ccccc1", "note": "(stereo not given)", "fluorescence, % of fluorescein control": "-0.168% [at 91.3 µM]"}
{"molecule": "CCCc1cc(C(N)=S)ccn1", "fluorescence, % of fluorescein control": "-0.113%"}
{"molecule": "CC/C=C\\CC/C=C/C(OCC)OCC", "fluorescence, % of fluorescein control": "-0.0656% [at 91.3 µM]"}
{"molecule": "CCN1CCC[C@H]1CNC(=O)c1c(O)c(Cl)cc(Cl)c1OC", "fluorescence, % of fluorescein control": "0.0268%"}
{"molecule": "OC(CCN1CCCCC1)(c1ccccc1)C1CC2C=CC1C2", "note": "(stereo not given)", "outcome": "inactive"}
{"molecule": "CCCN1CCCC[C@H]1C(=O)Nc1c(C)cccc1C", "fluorescence, % of fluorescein control": "-0.0049%"}
{"molecule": "Nc1cc(=O)[nH]c(N)n1", "fluorescence, % of fluorescein control": "0.0126%"}
{"molecule": "COc1ccc2c(c1)c(CC(=O)OCC(=O)O)c(C)n2C(=O)c1ccc(Cl)cc1", "fluorescence, % of fluorescein control": "0.152%"}
{"molecule": "COC(=O)c1c(Cl)c(Cl)c(C(=O)OC)c(Cl)c1Cl", "outcome": "inactive"}
{"molecule": "N[C@H](C(=O)O)c1ccc(O)cc1", "fluorescence, % of fluorescein control": "0.0827%"}
